Measured values from the supplement of paper PMC4466140.

Target: SpBzz1-D2
Assay: SPOT peptide array binding signal intensity (averaged, normalized) (arbitrary units (background-subtracted, floor 0; scale differs between SH3 domains)); higher = stronger binding of the SH3 domain to the peptide
In short: (§1)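 GST-fused SH3 domains from four yeast species were expressed in E. coli BL21(DE3), purified on glutathione Sepharose and incubated at 10 μg/ml overnight at 4°C in TBS-based blocking buffer on cellulose membranes carrying synthetic 15-mer peptides, with cysteines replaced by serines. Bound protein was detected with anti-GST antibody, an HRP anti-mouse secondary and luminol, then imaged and quantified with Genespotter. Binding signal is the normalized, background-subtracted spot intensity averaged over replicates, in arbitrary units that differ between domains.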

Row | Binder | SPOT peptide array binding signal intensity
1 | RPVPRRPSQPLNTLS | 1.5
2 | IKKRNKIRLPSGSPE | 2

Target: SpCyk3
Assay: as above
In short: as §1

Row | Binder | SPOT peptide array binding signal intensity
3 | RPVPRRPSQPLNTLS | 6.75
4 | IKKRNKIRLPSGSPE | 6.5

Target: SpHof1
Assay: as above
In short: as §1

Row | Binder | SPOT peptide array binding signal intensity
5 | RPVPRRPSQPLNTLS | 297
6 | IKKRNKIRLPSGSPE | 253

Target: SpHof1-2
Assay: as above
In short: as §1

Row | Binder | SPOT peptide array binding signal intensity
7 | RPVPRRPSQPLNTLS | 441
8 | IKKRNKIRLPSGSPE | 4.5

Target: SpHof1-3
Assay: as above
In short: as §1

Row | Binder | SPOT peptide array binding signal intensity
9 | RPVPRRPSQPLNTLS | 278
10 | IKKRNKIRLPSGSPE | 664

Target: SpHse1
Assay: as above
In short: as §1

Row | Binder | SPOT peptide array binding signal intensity
11 | RPVPRRPSQPLNTLS | 297
12 | IKKRNKIRLPSGSPE | 457

Target: SpLsb1
Assay: as above
In short: as §1

Row | Binder | SPOT peptide array binding signal intensity
13 | RPVPRRPSQPLNTLS | 350
14 | IKKRNKIRLPSGSPE | 6.5

Target: SpLsb4
Assay: as above
In short: as §1

Row | Binder | SPOT peptide array binding signal intensity
15 | RPVPRRPSQPLNTLS | 5510
16 | IKKRNKIRLPSGSPE | 104

Target: SpMyo1
Assay: as above
In short: as §1

Row | Binder | SPOT peptide array binding signal intensity
17 | RPVPRRPSQPLNTLS | 37.8
18 | IKKRNKIRLPSGSPE | 4

Target: SpNbp2
Assay: as above
In short: as §1

Row | Binder | SPOT peptide array binding signal intensity
19 | RPVPRRPSQPLNTLS | 81.5
20 | IKKRNKIRLPSGSPE | 836

Target: SpPex13
Assay: as above
In short: as §1

Row | Binder | SPOT peptide array binding signal intensity
21 | RPVPRRPSQPLNTLS | 4.25
22 | IKKRNKIRLPSGSPE | 6

Target: SpRvs167
Assay: as above
In short: as §1

Row | Binder | SPOT peptide array binding signal intensity
23 | RPVPRRPSQPLNTLS | 3150
24 | IKKRNKIRLPSGSPE | 8.5

Target: SpSla1-D1-D2
Assay: as above
In short: as §1

Row | Binder | SPOT peptide array binding signal intensity
25 | RPVPRRPSQPLNTLS | 13
26 | IKKRNKIRLPSGSPE | 1.5

Target: SpSla1-D3
Assay: as above
In short: as §1

Row | Binder | SPOT peptide array binding signal intensity
27 | RPVPRRPSQPLNTLS | 2
28 | IKKRNKIRLPSGSPE | 2

Target: AgAbp1
Assay: as above
In short: as §1

Row | Binder | SPOT peptide array binding signal intensity
29 | IKKRNKIRLPSGSPE | 286

Target: AgBbc1
Assay: as above
In short: as §1

Row | Binder | SPOT peptide array binding signal intensity
30 | IKKRNKIRLPSGSPE | 23.8

Target: AgBem1-D1
Assay: as above
In short: as §1

Row | Binder | SPOT peptide array binding signal intensity
31 | IKKRNKIRLPSGSPE | 55

Target: AgBzz1-D1
Assay: as above
In short: as §1

Row | Binder | SPOT peptide array binding signal intensity
32 | IKKRNKIRLPSGSPE | 22

Target: AgBzz1-D2
Assay: as above
In short: as §1

Row | Binder | SPOT peptide array binding signal intensity
33 | IKKRNKIRLPSGSPE | 34.5

Target: AgCyk3
Assay: as above
In short: as §1

Row | Binder | SPOT peptide array binding signal intensity
34 | IKKRNKIRLPSGSPE | 7

Target: AgFus1
Assay: as above
In short: as §1

Row | Binder | SPOT peptide array binding signal intensity
35 | IKKRNKIRLPSGSPE | 279

Target: AgHof1
Assay: as above
In short: as §1

Row | Binder | SPOT peptide array binding signal intensity
36 | IKKRNKIRLPSGSPE | 52.5

Target: AgHse1
Assay: as above
In short: as §1

Row | Binder | SPOT peptide array binding signal intensity
37 | IKKRNKIRLPSGSPE | 766

Target: AgLsb1
Assay: as above
In short: as §1

Row | Binder | SPOT peptide array binding signal intensity
38 | IKKRNKIRLPSGSPE | 7

Target: AgLsb4
Assay: as above
In short: as §1

Row | Binder | SPOT peptide array binding signal intensity
39 | IKKRNKIRLPSGSPE | 97

Target: AgMyo5
Assay: as above
In short: as §1

Row | Binder | SPOT peptide array binding signal intensity
40 | IKKRNKIRLPSGSPE | 1.75

Target: AgNbp2
Assay: as above
In short: as §1

Row | Binder | SPOT peptide array binding signal intensity
41 | IKKRNKIRLPSGSPE | 202

Target: AgRvs167
Assay: as above
In short: as §1

Row | Binder | SPOT peptide array binding signal intensity
42 | IKKRNKIRLPSGSPE | 5.67

Target: AgSho1
Assay: as above
In short: as §1

Row | Binder | SPOT peptide array binding signal intensity
43 | IKKRNKIRLPSGSPE | 36

Target: AgSla1-D1-D2
Assay: as above
In short: as §1

Row | Binder | SPOT peptide array binding signal intensity
44 | IKKRNKIRLPSGSPE | 89

Target: AgSla1-D3
Assay: as above
In short: as §1

Row | Binder | SPOT peptide array binding signal intensity
45 | IKKRNKIRLPSGSPE | 7

Target: CaAbp1-D1
Assay: as above
In short: as §1

Row | Binder | SPOT peptide array binding signal intensity
46 | IKKRNKIRLPSGSPE | 1510

Target: CaAbp1-D2
Assay: as above
In short: as §1

Row | Binder | SPOT peptide array binding signal intensity
47 | IKKRNKIRLPSGSPE | 858

Target: CaBbc1
Assay: as above
In short: as §1

Row | Binder | SPOT peptide array binding signal intensity
48 | IKKRNKIRLPSGSPE | 94.2

Target: CaBem1-D1
Assay: as above
In short: as §1

Row | Binder | SPOT peptide array binding signal intensity
49 | IKKRNKIRLPSGSPE | 16

Target: CaBzz1-D1
Assay: as above
In short: as §1

Row | Binder | SPOT peptide array binding signal intensity
50 | IKKRNKIRLPSGSPE | 104

Target: CaBzz1-D2
Assay: as above
In short: as §1

Row | Binder | SPOT peptide array binding signal intensity
51 | IKKRNKIRLPSGSPE | 132

Target: CaCyk3
Assay: as above
In short: as §1

Row | Binder | SPOT peptide array binding signal intensity
52 | IKKRNKIRLPSGSPE | 17

Target: CaFus1
Assay: as above
In short: as §1

Row | Binder | SPOT peptide array binding signal intensity
53 | IKKRNKIRLPSGSPE | 615

Target: CaHof1
Assay: as above
In short: as §1

Row | Binder | SPOT peptide array binding signal intensity
54 | IKKRNKIRLPSGSPE | 1.25

Target: CaHse1
Assay: as above
In short: as §1

Row | Binder | SPOT peptide array binding signal intensity
55 | IKKRNKIRLPSGSPE | 38

Target: CaLsb1
Assay: as above
In short: as §1

Row | Binder | SPOT peptide array binding signal intensity
56 | IKKRNKIRLPSGSPE | 1.5

Target: CaLsb4
Assay: as above
In short: as §1

Row | Binder | SPOT peptide array binding signal intensity
57 | IKKRNKIRLPSGSPE | 79

Target: CaMyo5
Assay: as above
In short: as §1

Row | Binder | SPOT peptide array binding signal intensity
58 | IKKRNKIRLPSGSPE | 1.5

Target: CaNbp2
Assay: as above
In short: as §1

Row | Binder | SPOT peptide array binding signal intensity
59 | IKKRNKIRLPSGSPE | 271

Target: CaRvs167
Assay: as above
In short: as §1

Row | Binder | SPOT peptide array binding signal intensity
60 | IKKRNKIRLPSGSPE | 11.7

Target: CaRvs167-3
Assay: as above
In short: as §1

Row | Binder | SPOT peptide array binding signal intensity
61 | IKKRNKIRLPSGSPE | 67.2

Target: CaSho1
Assay: as above
In short: as §1

Row | Binder | SPOT peptide array binding signal intensity
62 | IKKRNKIRLPSGSPE | 506

Target: CaSla1-D1-D2
Assay: as above
In short: as §1

Row | Binder | SPOT peptide array binding signal intensity
63 | IKKRNKIRLPSGSPE | 30

Target: CaSla1-D3
Assay: as above
In short: as §1

Row | Binder | SPOT peptide array binding signal intensity
64 | IKKRNKIRLPSGSPE | 0.5

Target: ScAbp1
Assay: as above
In short: as §1

Row | Binder | SPOT peptide array binding signal intensity
65 | IKKRNKIRLPSGSPE | 39

Target: ScBbc1
Assay: as above
In short: as §1

Row | Binder | SPOT peptide array binding signal intensity
66 | IKKRNKIRLPSGSPE | 12.8

Target: ScBem1-D1
Assay: as above
In short: as §1

Row | Binder | SPOT peptide array binding signal intensity
67 | IKKRNKIRLPSGSPE | 62

Target: ScBzz1-D1
Assay: as above
In short: as §1

Row | Binder | SPOT peptide array binding signal intensity
68 | IKKRNKIRLPSGSPE | 20

Target: ScBzz1-D2
Assay: as above
In short: as §1

Row | Binder | SPOT peptide array binding signal intensity
69 | IKKRNKIRLPSGSPE | 15

Target: ScCyk3
Assay: as above
In short: as §1

Row | Binder | SPOT peptide array binding signal intensity
70 | IKKRNKIRLPSGSPE | 181

Target: ScFus1
Assay: as above
In short: as §1

Row | Binder | SPOT peptide array binding signal intensity
71 | IKKRNKIRLPSGSPE | 242

Target: ScHof1
Assay: as above
In short: as §1

Row | Binder | SPOT peptide array binding signal intensity
72 | IKKRNKIRLPSGSPE | 1.5

Target: ScHse1
Assay: as above
In short: as §1

Row | Binder | SPOT peptide array binding signal intensity
73 | IKKRNKIRLPSGSPE | 1420

Target: ScLsb1
Assay: as above
In short: as §1

Row | Binder | SPOT peptide array binding signal intensity
74 | IKKRNKIRLPSGSPE | 6.25

Target: ScLsb2
Assay: as above
In short: as §1

Row | Binder | SPOT peptide array binding signal intensity
75 | IKKRNKIRLPSGSPE | 11

Target: ScLsb3
Assay: as above
In short: as §1

Row | Binder | SPOT peptide array binding signal intensity
76 | IKKRNKIRLPSGSPE | 162

Target: ScLsb4
Assay: as above
In short: as §1

Row | Binder | SPOT peptide array binding signal intensity
77 | IKKRNKIRLPSGSPE | 13

Target: ScMyo3
Assay: as above
In short: as §1

Row | Binder | SPOT peptide array binding signal intensity
78 | IKKRNKIRLPSGSPE | 4

Target: ScMyo5
Assay: as above
In short: as §1

Row | Binder | SPOT peptide array binding signal intensity
79 | IKKRNKIRLPSGSPE | 6

Target: ScNbp2
Assay: as above
In short: as §1

Row | Binder | SPOT peptide array binding signal intensity
80 | IKKRNKIRLPSGSPE | 256

Target: ScPex13
Assay: as above
In short: as §1

Row | Binder | SPOT peptide array binding signal intensity
81 | IKKRNKIRLPSGSPE | 7.5

Target: ScRvs167
Assay: as above
In short: as §1

Row | Binder | SPOT peptide array binding signal intensity
82 | IKKRNKIRLPSGSPE | 33

Target: ScSho1
Assay: as above
In short: as §1

Row | Binder | SPOT peptide array binding signal intensity
83 | IKKRNKIRLPSGSPE | 681

Target: ScSla1-D1-D2
Assay: as above
In short: as §1

Row | Binder | SPOT peptide array binding signal intensity
84 | IKKRNKIRLPSGSPE | 362

Target: ScSla1-D3
Assay: as above
In short: as §1

Row | Binder | SPOT peptide array binding signal intensity
85 | IKKRNKIRLPSGSPE | 30

Target: SpAbp1-D1
Assay: as above
In short: as §1

Row | Binder | SPOT peptide array binding signal intensity
86 | IKKRNKIRLPSGSPE | 512

Target: SpBbc1
Assay: as above
In short: as §1

Row | Binder | SPOT peptide array binding signal intensity
87 | IKKRNKIRLPSGSPE | 2

Target: SpBzz1-D1
Assay: as above
In short: as §1

Row | Binder | SPOT peptide array binding signal intensity
88 | IKKRNKIRLPSGSPE | 122
